# Measurements reported in the supplement of paper PMC3334620.
# In all, about 33,000 sequences were measured (“E-score (-0.5 to 0.5)”: median about -0.041, highest 2% from about 0.37 on). The entries come from a sample that favours the highest values as a whole.
# Target: T1, Ecm22 (UniProt Q05958)
# T1 sequence: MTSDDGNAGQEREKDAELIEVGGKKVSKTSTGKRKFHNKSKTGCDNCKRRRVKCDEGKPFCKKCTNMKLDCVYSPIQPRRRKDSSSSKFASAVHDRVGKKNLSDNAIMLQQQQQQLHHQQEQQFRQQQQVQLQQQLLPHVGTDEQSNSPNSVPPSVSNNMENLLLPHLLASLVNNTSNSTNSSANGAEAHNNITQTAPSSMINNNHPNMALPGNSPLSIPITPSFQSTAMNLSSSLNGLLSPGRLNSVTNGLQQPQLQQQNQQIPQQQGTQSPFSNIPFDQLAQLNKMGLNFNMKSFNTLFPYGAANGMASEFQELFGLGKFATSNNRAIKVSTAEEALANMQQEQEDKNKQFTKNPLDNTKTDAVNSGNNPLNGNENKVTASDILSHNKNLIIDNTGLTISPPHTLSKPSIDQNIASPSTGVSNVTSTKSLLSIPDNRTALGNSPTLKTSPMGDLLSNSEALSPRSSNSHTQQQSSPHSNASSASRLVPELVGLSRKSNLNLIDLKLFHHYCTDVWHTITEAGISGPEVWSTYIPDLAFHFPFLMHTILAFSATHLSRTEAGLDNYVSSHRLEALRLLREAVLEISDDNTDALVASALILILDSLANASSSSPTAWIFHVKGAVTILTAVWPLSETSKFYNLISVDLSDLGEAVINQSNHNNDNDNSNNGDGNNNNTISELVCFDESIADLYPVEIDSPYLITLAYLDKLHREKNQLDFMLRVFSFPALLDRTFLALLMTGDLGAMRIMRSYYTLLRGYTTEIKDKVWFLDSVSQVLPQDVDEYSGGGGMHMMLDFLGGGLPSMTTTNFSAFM
# Assay: PBM E-score (8-mer binding enrichment) (E-score (-0.5 to 0.5)); higher = stronger / more preferred TF binding
# Conditions: protein concentration: 200 nM; construct: GST-full length
# Method: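 Universal 'all 10-mer' protein binding microarrays (Agilent AMADID 015681) probed with GST-tagged S. cerevisiae TFs (full-length or DBD) made by in vitro transcription/translation (PURExpress), about 100-200 nM. Bound TF was detected with fluorescent anti-GST. Each ungapped 8-mer (which stands for itself and its reverse complement) is scored by the PBM enrichment score (E-score), a modified Wilcoxon-Mann-Whitney statistic from -0.5 to +0.5, computed with the Universal PBM Analysis Suite. Scale: above 0.35 generally sequence-specific binding.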
row,Sequence,PBM E-score
1,AGCAACGG,0.203
2,CGTAAACC,0.366
3,GCCTCGAA,0.0731
4,CGTACTAA,0.341
5,TACGTTCA,0.276
6,TCTCGTAA,0.438
7,AGCCGTAC,0.369
8,AAGGAACG,0.458
9,ACGGTTGA,0.0702
10,ACCGTAGG,-0.172
11,CGCTCGTC,0.168
12,GATTCGGA,0.171
13,ATCATCAT,0.0455
14,AGGGTACG,0.411
15,AAACGACC,0.45
16,AGACAAAG,0.0946
17,CGTACCTA,0.441
18,ACCCCCGG,-0.189
19,GCTGCATA,-0.114
20,GGCATGAC,-0.121
21,GACGCCCC,-0.0249
22,ATTCGTTC,0.432
23,GCAGAGAC,-0.357
24,GATTCGTA,0.45

row,Sequence,PBM E-score
1,AAACGATC,0.423
2,ACGTTCCA,0.214
3,GACTCGCA,0.151
4,AAGCGCGT,0.0575
5,AAAGATGT,-0.0546
6,AGCCAATG,-0.141
7,GGTATATA,0.168
8,GGCGTACC,0.279
9,CGGACGTA,0.205
10,CGTAAAGA,0.389
11,AGTATATA,0.341
12,AATTCGTC,0.0772
13,AGATAGCT,-0.0945
14,GCAACTGA,0.0723
15,ATCGTAGC,0.385
16,AAACGATT,0.42
17,AATACTAG,0.0461
18,CTTCTGTC,-0.199
19,GACGAAGC,0.0937
20,ACCTCGTA,0.463
21,CATACGCG,0.269
22,ATACGGAC,0.362
23,CGGATACA,0.162
24,CGCGTATA,0.403

row,Sequence,PBM E-score
1,ACAGATCT,-0.159
2,ACGAGCAA,0.288
3,CGGTTCGC,0.151
4,ATTTACGA,0.453
5,TCGTTCAA,0.448
6,GCGAGTTA,0.191
7,ACTAAGGA,0.1
8,AATACGTA,0.228
9,AGATACTG,-0.0213
10,CCGTACCC,0.433
11,AGCCGTAG,0.0779
12,ACAACCGA,0.26
13,AGCAACGC,0.0942
14,AACATACT,0.0945
15,CCAACGAG,0.093
16,GGCCGACC,-0.224
17,ACGTTTAG,0.33
18,ACCCTTGG,-0.233
19,CTACGGTA,0.0823
20,CCGACGTA,0.208
21,GTATCGAC,0.165
22,AGCGTACA,0.179
23,ATAGGAGC,-0.162
24,AGCGTTTG,0.031

row,Sequence,PBM E-score
1,GGCCCGGA,-0.142
2,CGGAACAA,0.168
3,CGGACCCG,0.21
4,TGAAAAAA,-0.0832
5,ACGAGTCG,0.384
6,ACGACGCT,0.38
7,ATAGGTTC,0.00586
8,GACGTAAC,-0.079
9,TAGTCAGA,-0.276
10,ACCGTTCT,0.135
11,CGGCAACC,-0.082
12,AGACGAGC,0.211
13,CGACCTCG,0.183
14,AGTACCGA,0.0799
15,GGTACAGA,-0.0866
16,CACAACTC,0.144
17,TATGGGAA,-0.0838
18,AGTCGTTC,0.425
19,AGCGTTCC,0.2
20,ATGACGGC,-0.236
21,GAGTCGCA,0.133
22,CAATGGGC,-0.209
